Our source for the activity change, negative = inhibition values is PubChem BioAssay AID493026 (Johns Hopkins Ion Channel Center, 2011).

SMILES strings stand for the structures. Among all 1,000 compounds or so, about 150 (15%) were called active.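 How the source made its calls: active means activity change at least 3 SD of negative controls below their mean in both duplicate wells; inactive means the rest.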 The entries come from a sample that favours actives as a whole.

Chain of Potassium voltage-gated channel subfamily KQT member 1 (Homo sapiens) (P51787 whole entry, looked up): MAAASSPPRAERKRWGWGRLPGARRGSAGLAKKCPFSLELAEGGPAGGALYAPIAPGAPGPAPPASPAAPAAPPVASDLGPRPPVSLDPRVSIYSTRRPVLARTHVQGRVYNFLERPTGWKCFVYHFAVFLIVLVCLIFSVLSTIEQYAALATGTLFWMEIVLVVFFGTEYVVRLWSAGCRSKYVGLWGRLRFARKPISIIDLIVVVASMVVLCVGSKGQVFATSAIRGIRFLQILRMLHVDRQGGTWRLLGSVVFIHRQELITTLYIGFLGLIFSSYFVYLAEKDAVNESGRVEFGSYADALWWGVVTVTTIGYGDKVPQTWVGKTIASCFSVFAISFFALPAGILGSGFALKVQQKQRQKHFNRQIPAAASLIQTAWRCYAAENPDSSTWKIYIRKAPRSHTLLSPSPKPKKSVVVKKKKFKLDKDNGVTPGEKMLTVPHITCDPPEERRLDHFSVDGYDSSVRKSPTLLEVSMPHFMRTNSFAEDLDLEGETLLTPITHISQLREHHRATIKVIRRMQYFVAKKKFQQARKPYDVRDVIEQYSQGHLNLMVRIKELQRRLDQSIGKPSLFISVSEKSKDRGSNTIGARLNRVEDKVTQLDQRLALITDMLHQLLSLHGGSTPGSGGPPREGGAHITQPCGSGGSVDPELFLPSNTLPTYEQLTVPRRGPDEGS

This experiment addresses Potassium voltage-gated channel subfamily KQT member 1 (Homo sapiens) (UniProt P51787). Description: human KCNQ1 channel inhibition, counter-screen for KCNQ2 inhibitor project, cell-based, FluxOR thallium flux (AID 493026).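 Further: CHO cells stably transfected with KCNQ1 and depolarized by potassium stimulus.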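 On activity change, negative = inhibition: peak minus minimum fluorescence over baseline after thallium addition; 0% = vehicle negative control and -100% = blank without thallium stimulus.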 The conditions noted are these: KCNQ1-expressing cells, FluxOR thallium flux fluorescence, at 10 µM; active compounds read low. In general terms: A counterscreen serves to expose hits that act by an unwanted route or on another target.
Take `CCc1ccccc1NC(=O)/C(=C/c1ccccc1)c1ccccc1`: the activity change, negative = inhibition was -27% (active). The result for `CSCc1cc(N(C)C)nc(SCc2ccc(Cl)cc2Cl)n1` reads “inactive”; that for `Cc1ccc(N2C(=O)C3C(c4ccccc4)(C2=O)C3(c2ccccc2)c2ccccc2)cc1` (stereo unspecified), “inactive”. The entry for `COc1ccc(Cl)cc1NC(=O)CN(C)Cc1ccc(OC)c(OC)c1` is “inactive”; for `CCOC(=O)N1CCC(N(CCOC)C(=O)Nc2ccc(C)c(C)c2)CC1` it is -30.5% (active); for `C=CCn1c(SCC(=O)/C(C#N)=C(\C)N)nc2sc(C)c(C)c2c1=O` it is “inactive”. Consider `CC(C)N(C(=O)CSc1nc(COc2ccccc2)nc2ccccc12)C(C)C`, for which the activity change, negative = inhibition is -44% (active).

For `Cc1ccccc1C(=O)Nc1ccccc1Sc1ccccc1`, the activity change, negative = inhibition entry was “inactive”.

Regarding `Cc1ccccc1N1CCN(CC(=O)NCc2ccc(Cl)cc2)CC1`, the activity change, negative = inhibition result was “inactive”.

As for `CC(C)[C@H](NC(=O)OCc1ccccc1)C(=O)OCc1ccccc1`, the activity change, negative = inhibition entry was “inactive”. The result for `O=C(Nc1ccc(Cl)c(Cl)c1)N1CC=C(c2ccccc2)CC1` reads “inactive”. Turning to `Cc1cccc(C(=O)OC(C)C(=O)NC2CCCc3ccccc32)c1O` (stereo unspecified), the activity change, negative = inhibition result is “inactive”. The result for `Cc1ccc(C2=Nc3c(ccc4ccccc34)C(c3ccncc3)=NN2)cc1` reads “inactive”. The result for `CN(Cc1ccccc1F)C(=O)C(Cc1ccccc1)NC(=O)c1ccccc1` (stereo unspecified) reads “inactive”; that for `CCc1ccc(-c2nn(-c3ccccc3)cc2CSC(=N)N)cc1`, -39.5% (active); that for `O=C(OCC(=O)N(CCc1ccccc1)Cc1ccccc1)c1ccccc1[N+](=O)[O-]`, “inactive”.

As to `CC(NC(=S)NNS(=O)(=O)c1ccc(C(C)(C)C)cc1)c1ccccc1` (stereo unspecified), the activity change, negative = inhibition entry was “inactive”. Turning to `Cc1nc2ccccc2c(-c2ccccc2)c1C(=O)c1ccccc1`, the activity change, negative = inhibition entry was “inactive”. The result for `Cc1ccc(C(=O)c2c(NC(=O)c3ccccc3)sc(C)c2C)cc1` reads “inactive”; that for `CCOC(=O)C(C)Sc1nc2ccccc2c(=O)n1CC1CCCCC1` (stereo unspecified), -33.5% (active); that for `O=C(Nc1ccccc1Cl)/C(Cl)=C(\Cl)S(=O)c1ccccc1` (stereo unspecified), “inactive”.

On to `CCc1ccc2ncc(C(=O)c3ccccc3)c(N3CCOCC3)c2c1`, for which the activity change, negative = inhibition result is “inactive”. Take `CC(C)C(NC(=O)OCc1ccccc1)C(=O)OCC(=O)N1C(C)CCCC1C` (stereo unspecified): the activity change, negative = inhibition entry was “inactive”. The entry for `COC(=O)C1=C(C)N(C(C)c2ccccc2)C(=O)/C1=C\c1ccco1` (stereo unspecified) is “inactive”.

Regarding `COc1cccc(COc2ccc(N(C)S(=O)(=O)c3ccccc3)cc2)c1`, the activity change, negative = inhibition result is “inactive”. The entry for `Cc1ccc(C(C)C)cc1OCC(=O)Nc1ccccc1N1CCCC1` is “inactive”.

As for `COc1ccc(CN(C)C(C)C(=O)NC2CCCc3ccccc32)cc1` (stereo unspecified), the activity change, negative = inhibition result was “inactive”. Consider `C=CS(=O)c1sc(Cl)c(N2CCOCC2)c1[N+](=O)[O-]` (stereo unspecified), for which the activity change, negative = inhibition is -35% (active).

Regarding `CCc1ccc(-c2cc(C(=O)NCc3ccco3)c3ccccc3n2)s1`, the activity change, negative = inhibition result was “inactive”.

As for `CC(C(=O)NCC1CCCCC1)N(C)Cc1cccc(Cl)c1` (stereo unspecified), the activity change, negative = inhibition was -42.5% (active). The result for `Fc1ccc2[nH]c3c(N4CCSCC4)ncnc3c2c1` reads “inactive”.
